Experimental findings from the supplement of paper PMC11006884 are described below.

Targets with a hit are over-represented here; the source holds about 6,500 in all. About 2% of all pairs of compound and target were hits. Unmarked numbers belong to inactive results.

Chain of UniProt Q9H9A6 (Q9H9A6 whole entry, looked up): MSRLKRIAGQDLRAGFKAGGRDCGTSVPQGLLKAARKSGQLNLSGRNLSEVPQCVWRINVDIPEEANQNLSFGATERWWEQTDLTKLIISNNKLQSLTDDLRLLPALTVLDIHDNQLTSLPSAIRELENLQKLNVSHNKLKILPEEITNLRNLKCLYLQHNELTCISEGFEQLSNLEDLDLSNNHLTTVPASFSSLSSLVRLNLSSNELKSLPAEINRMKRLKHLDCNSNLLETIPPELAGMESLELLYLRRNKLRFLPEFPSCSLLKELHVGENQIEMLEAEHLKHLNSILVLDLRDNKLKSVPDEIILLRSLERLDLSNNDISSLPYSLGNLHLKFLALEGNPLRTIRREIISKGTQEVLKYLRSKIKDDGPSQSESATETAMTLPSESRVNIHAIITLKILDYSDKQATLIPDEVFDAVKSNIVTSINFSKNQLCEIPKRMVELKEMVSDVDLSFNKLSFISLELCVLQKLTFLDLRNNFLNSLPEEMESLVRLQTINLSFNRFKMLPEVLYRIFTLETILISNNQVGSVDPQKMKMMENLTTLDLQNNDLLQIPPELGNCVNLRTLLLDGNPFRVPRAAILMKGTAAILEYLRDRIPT
Chain of UniProt Q9NRX1 (Q9NRX1 whole entry): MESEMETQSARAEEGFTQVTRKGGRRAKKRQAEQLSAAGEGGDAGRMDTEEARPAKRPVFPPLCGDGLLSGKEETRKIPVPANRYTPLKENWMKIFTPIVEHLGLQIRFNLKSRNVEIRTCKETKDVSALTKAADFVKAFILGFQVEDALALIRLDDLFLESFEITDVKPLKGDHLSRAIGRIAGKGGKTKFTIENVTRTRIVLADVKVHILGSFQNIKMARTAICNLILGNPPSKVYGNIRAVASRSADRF
Chain of UniProt Q9NXV2 (Q9NXV2 whole entry, looked up): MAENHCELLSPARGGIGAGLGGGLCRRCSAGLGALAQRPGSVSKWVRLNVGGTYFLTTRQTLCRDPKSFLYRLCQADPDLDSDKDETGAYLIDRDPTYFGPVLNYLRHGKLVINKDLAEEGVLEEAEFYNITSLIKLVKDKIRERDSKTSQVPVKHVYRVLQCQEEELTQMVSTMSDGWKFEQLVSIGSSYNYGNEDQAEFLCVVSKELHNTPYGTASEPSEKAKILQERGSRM
Chain of UniProt Q9Y570 (Q9Y570 whole entry, looked up): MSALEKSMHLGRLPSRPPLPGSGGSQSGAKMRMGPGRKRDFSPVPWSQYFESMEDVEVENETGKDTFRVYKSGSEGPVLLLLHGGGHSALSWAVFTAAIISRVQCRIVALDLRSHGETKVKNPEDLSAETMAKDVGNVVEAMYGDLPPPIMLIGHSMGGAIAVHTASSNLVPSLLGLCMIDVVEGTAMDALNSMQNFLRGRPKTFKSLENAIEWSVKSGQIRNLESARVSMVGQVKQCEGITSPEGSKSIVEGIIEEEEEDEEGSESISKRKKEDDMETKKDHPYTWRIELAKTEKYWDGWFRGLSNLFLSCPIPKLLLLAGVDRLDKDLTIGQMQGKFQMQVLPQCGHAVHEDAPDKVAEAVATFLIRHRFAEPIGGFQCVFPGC
Chain of UniProt Q9C0C2 (Q9C0C2 whole entry, looked up): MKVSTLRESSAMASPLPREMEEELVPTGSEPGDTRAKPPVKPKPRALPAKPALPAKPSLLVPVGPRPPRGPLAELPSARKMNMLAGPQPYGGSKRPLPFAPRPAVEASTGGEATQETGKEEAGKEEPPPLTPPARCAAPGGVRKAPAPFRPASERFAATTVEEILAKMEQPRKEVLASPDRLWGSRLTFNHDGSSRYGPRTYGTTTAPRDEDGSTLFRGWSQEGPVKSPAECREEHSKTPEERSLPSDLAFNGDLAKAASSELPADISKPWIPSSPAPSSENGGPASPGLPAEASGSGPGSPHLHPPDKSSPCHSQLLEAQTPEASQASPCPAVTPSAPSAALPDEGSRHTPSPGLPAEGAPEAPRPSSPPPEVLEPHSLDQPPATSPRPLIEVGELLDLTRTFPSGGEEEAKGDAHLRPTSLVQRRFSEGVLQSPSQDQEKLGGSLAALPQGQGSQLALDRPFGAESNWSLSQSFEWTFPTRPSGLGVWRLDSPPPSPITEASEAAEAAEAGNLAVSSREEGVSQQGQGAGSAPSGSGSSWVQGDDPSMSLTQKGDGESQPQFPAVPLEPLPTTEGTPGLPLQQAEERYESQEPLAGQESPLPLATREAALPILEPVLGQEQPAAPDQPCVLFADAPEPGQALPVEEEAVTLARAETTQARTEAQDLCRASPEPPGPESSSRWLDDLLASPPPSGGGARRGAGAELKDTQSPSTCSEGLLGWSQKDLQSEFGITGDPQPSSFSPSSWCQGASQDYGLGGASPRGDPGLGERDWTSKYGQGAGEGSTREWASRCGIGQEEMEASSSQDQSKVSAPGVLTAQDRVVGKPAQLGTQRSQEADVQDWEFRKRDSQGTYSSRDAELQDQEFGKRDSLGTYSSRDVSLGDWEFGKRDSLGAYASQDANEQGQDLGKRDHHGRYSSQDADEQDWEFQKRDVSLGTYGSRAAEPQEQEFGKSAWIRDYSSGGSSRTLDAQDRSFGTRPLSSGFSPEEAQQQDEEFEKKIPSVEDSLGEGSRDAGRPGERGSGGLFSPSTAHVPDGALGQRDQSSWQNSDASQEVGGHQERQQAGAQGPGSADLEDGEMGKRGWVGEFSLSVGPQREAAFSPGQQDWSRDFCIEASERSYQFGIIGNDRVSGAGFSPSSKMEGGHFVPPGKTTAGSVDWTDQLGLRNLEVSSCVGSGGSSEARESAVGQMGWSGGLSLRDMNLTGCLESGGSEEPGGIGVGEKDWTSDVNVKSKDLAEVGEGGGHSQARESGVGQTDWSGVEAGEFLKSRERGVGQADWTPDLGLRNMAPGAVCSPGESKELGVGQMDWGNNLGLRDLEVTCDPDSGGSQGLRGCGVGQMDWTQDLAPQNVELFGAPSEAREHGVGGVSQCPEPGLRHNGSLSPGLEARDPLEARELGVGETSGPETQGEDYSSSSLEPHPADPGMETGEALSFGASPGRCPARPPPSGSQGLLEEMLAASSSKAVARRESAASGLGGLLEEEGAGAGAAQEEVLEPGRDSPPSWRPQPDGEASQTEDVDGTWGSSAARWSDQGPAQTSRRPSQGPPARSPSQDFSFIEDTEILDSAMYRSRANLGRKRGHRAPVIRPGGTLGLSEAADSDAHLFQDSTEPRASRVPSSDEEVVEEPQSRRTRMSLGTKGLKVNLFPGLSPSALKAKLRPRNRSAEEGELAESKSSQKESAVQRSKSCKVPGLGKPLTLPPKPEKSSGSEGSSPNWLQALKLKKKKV
Chain of UniProt Q9ULH0 (Q9ULH0 whole entry, looked up): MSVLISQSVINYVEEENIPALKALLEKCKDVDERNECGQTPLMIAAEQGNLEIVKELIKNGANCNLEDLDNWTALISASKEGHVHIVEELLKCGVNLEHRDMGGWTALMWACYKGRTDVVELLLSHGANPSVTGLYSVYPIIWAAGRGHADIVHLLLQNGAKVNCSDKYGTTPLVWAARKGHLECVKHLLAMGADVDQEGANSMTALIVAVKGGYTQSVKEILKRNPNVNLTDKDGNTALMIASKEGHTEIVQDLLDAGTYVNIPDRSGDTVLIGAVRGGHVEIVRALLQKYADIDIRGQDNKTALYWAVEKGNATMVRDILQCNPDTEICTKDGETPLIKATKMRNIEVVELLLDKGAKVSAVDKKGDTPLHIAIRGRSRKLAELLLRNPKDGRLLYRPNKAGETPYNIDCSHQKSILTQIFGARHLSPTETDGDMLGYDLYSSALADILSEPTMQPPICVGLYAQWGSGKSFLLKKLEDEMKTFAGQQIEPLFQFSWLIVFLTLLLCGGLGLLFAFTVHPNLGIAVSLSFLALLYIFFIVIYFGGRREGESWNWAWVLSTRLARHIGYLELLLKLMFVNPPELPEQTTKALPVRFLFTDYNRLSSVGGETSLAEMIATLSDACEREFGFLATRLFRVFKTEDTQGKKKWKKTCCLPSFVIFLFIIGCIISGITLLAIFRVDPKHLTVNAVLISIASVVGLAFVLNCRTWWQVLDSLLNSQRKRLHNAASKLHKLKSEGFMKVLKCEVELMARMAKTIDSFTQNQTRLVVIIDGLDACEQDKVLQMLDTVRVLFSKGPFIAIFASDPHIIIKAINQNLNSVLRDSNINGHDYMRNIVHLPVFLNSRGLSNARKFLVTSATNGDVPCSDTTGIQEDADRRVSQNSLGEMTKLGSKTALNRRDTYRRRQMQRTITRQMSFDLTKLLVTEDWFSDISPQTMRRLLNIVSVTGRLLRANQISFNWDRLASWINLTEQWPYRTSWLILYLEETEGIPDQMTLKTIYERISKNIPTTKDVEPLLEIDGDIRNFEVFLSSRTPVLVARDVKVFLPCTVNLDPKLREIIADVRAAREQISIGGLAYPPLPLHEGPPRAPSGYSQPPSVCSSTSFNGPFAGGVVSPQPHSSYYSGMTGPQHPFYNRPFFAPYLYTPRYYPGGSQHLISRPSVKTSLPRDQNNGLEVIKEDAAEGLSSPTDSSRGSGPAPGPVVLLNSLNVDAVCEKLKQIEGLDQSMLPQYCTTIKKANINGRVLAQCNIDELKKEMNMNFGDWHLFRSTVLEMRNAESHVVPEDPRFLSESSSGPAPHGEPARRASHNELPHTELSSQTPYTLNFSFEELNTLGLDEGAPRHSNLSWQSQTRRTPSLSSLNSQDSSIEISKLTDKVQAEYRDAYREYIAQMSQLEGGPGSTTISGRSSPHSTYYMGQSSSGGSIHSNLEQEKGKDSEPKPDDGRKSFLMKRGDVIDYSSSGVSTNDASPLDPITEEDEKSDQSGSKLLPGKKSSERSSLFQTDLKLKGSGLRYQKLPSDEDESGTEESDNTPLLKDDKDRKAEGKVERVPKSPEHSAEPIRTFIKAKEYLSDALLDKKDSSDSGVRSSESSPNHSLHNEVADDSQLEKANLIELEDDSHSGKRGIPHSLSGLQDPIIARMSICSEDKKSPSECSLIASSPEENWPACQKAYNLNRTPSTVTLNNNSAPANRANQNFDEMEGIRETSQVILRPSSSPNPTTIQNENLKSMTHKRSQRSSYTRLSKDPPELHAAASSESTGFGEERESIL

Compound in this assay: COC(=O)C#Cc1ccccc1 [methyl 3-phenylpropiolate]
Put plainly: log2 ratio of iodoacetamide-alkyne labeling of the cysteine site, DMSO over compound (competition); higher = stronger covalent engagement of the cysteine by the compound, active = 1 or more. The note with it: 500 µM; treatment time 1 h; system: HEK293T cell lysate. In a few lines:
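HEK293T lysate (2 mg/mL) was treated with DMSO or electrophile (500 µM, 1 h, ambient temperature), then iodoacetamide alkyne (1 h), clicked to sCIP-TMT reagents, pooled, trypsin-digested overnight at 37 °C, streptavidin-enriched and acid-eluted. Peptides were run on Orbitrap Eclipse LC-MS/MS with FAIMS and quantified in FragPipe. The log2 competition ratio per cysteine is mean control-channel over mean compound-channel reporter intensity. Duplicate channels and three replicates were used, and cysteines quantified in only one replicate were excluded.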
With GSTK1 C176 (UniProt Q9Y2Q3), the “log2 ratio of iodoacetamide-alkyne labeling” value (“log2 ratio” for short) is 0.387.
Turning to PNO1 C64 (UniProt Q9NRX1), the “log2 ratio” value is 0.367.
Consider MDN1 C43 (UniProt Q9NU22), for which the “log2 ratio” value is 1.32 (active).
With STX8 C14 (UniProt Q9UNK0), the “log2 ratio” value was -0.148.
Turning to TNKS1BP1 C1296 (UniProt Q9C0C2), the “log2 ratio” value is 0.451.
Regarding CCDC88C C1520 (UniProt Q9P219), the “log2 ratio” value was 1.15 (active).
For the target ANKFY1 C675 (UniProt Q9P2R3), the “log2 ratio” value is 0.216.
Consider UniProt Q9NWY4_C17, for which the “log2 ratio” value is 0.873.
As to KCTD5 C28 (UniProt Q9NXV2), the “log2 ratio” value is 0.129.
The same measure for LRRC40 C227 (UniProt Q9H9A6): 0.34; for UTP6 C175 (UniProt Q9NYH9): 1.62 (active); for UniProt Q9NWR8_C324: 1.65 (active).
In the case of KIDINS220 C412 (UniProt Q9ULH0), the “log2 ratio” value was 0.0082.
Turning to ATXN10 C356 (UniProt Q9UBB4), the “log2 ratio” value was 1.32 (active).
Turning to STRN4 C337 (UniProt Q9NRL3), the “log2 ratio” value is 0.488.
In the case of UniProt Q9NUQ3_C127, the “log2 ratio” value is 0.926.
In the case of PPME1 C381 (UniProt Q9Y570), the “log2 ratio” value was 1.48 (active).
